{"source": "PubChem BioAssay (EPA / NIEHS)", "note": "Calls of active or inactive are those of the source. How the source made its calls: active means hit-call score of the fitted dose curve at least 0.9, where 1 is the maximum; inactive means score below 0.9."}
{"read-out": "Macrophage colony-stimulating factor (MCSF), CSF1 (gene 1435)", "experiment": "BSK_LPS_MCSF: BioMAP Diversity Plus: LPS Assay for Macrophage colony-stimulating factor (MCSF) Biomarker Activity (AID 2283083)", "settings": "primary human HUVEC with PBMC; actives raise or lower the signal", "method": "BSK_LPS is a cell-based, multiplexed-readout assay that uses umbilical vein endothelium and peripheral blood mononuclear cells, a human vascular primary cell co-culture, with measurements taken at 24 hours after chemical dosing in a 96-well plate.BSK_LPS_MCSF is an assay component measured in the BSK_LPS assay. It measures M-CSF antibody related to regulation of gene expression using ELISA technology.Data from the assay component BSK_LPS_MCSF was analyzed into 1 assay endpoint. This assay endpoint, BSK_LPS_MCSF, was analyzed with bidirectional fitting relative to DMSO as the negative control and baseline of activity. Using a type of binding reporter, gain or loss-of-signal activity can be used to understand changes in the signaling as they relate to the gene CSF1. Furthermore, this assay endpoint can be referred to as a primary readout, because this assay has produced multiple assay endpoints where this one serves a signaling function. To generalize the intended target to other relatable targets, this assay endpoint is annotated to the cytokine intended target family, where the subfamily is colony stimulating factor.\nThe levels of cell surface (or secreted, indicated by the prefix \"s\") biomarker endpoints were measured by ELISA. Overt cytotoxicity to cells in confluent adherent cultures (all systems other than the BT system) was assessed by measuring total protein levels using sulforhodamine B (SRB) staining in parallel cultures at the time of biomarker measurements, indicated as SRB endpoints. For proliferation assays for adherent cell types, individual cell types are cultured at sub-confluence and relative cell numbers quantified by SRB staining at time points optimized for each system (48 h: 3C and CASM3C systems; 72 h: BT and HDF3CGF systems; 96 h: SAg system). SRB was performed by staining cells with 0.1% SRB after fixation with 10% TCA and reading wells at 560 nm.Viability and proliferation of PBMC (T cells) was quantified by Alamar Blue reduction for the SAg and BT systems. For PBMC viability (referred to as PBMC Cytotoxicity within the assay endpoint names), cells were plated (75,000/well in a 96-well plate) and then chemical samples added for 1 h before addition of activators, SEB and TSST-1 (20 ng/mL final concentration each). Cells were incubated for 90 h. Then, Alamar Blue (20 uL/well) (Invitrogen, Cat DAL1100) was added for 6 h, and the plates were read with a fluorescence microplate reader at 546/580 nm (excitation/emission). For PBMC proliferation, cells were plated and activated as above but incubated for only 16 h prior to addition of Alamar Blue. Plates were read after 6 h."}
{"smiles": "FC(F)=C(F)C(F)(F)C(F)(F)C(F)(F)C(F)(F)C(F)(F)C(F)(F)F", "outcome": "inactive"}
{"smiles": "O=S(=O)(O)CCC(F)(F)C(F)(F)C(F)(F)C(F)(F)C(F)(F)C(F)(F)F", "outcome": "inactive"}
{"smiles": "Cc1ccc(S(=O)(=O)NC(=O)NN2CCCCCC2)cc1", "outcome": "inactive"}
{"smiles": "COS(C)(=O)=O", "outcome": "inactive"}
{"smiles": "CCCCCCOC(=O)CC(CC(=O)OCCCCCC)(OC(=O)CCC)C(=O)OCCCCCC", "outcome": "inactive"}
{"smiles": "c1ccc(C(O[C@@H]2CCCN(CCc3ccc4c(c3)OCO4)C2)c2ccccc2)cc1", "AC50": "29.8 µM (active)"}
{"smiles": "CCCCC(CC)C(=O)OCCOCCOCCOC(=O)C(CC)CCCC", "note": "(stereo not given)", "outcome": "inactive"}
{"smiles": "O=C1CN(N=Cc2ccc([N+](=O)[O-])o2)C(=O)N1", "outcome": "inactive"}
{"smiles": "CCCCN1C(=O)[C@@H]([C@H](O)C2CCCCC2)NC(=O)C12CCN(Cc1ccc(Oc3ccc(C(=O)O)cc3)cc1)CC2", "outcome": "inactive"}
{"smiles": "O=S1(=O)CCCO1", "outcome": "inactive"}
{"smiles": "COc1cc2c(c(OC)c1OC)-c1ccc(OC)c(=O)cc1[C@@H](NC(C)=O)CC2", "AC50": "0.493 µM (active)"}
{"smiles": "Cn1cc[nH]c1=S", "outcome": "inactive"}
{"smiles": "C[Si](C)(C)C(F)(F)C(F)(F)C(F)(F)F", "outcome": "inactive"}
{"smiles": "CCc1ccc(O)c(C(C)(C)C)c1", "outcome": "inactive"}
{"smiles": "FC(F)(F)COC(OCC(F)(F)F)OCC(F)(F)F", "outcome": "inactive"}
{"smiles": "CCCCCCCC/C=C\\CCCCCCCC(=O)OC[C@@H](O)[C@H]1OC[C@H](O)[C@H]1O", "outcome": "inactive"}
{"smiles": "OCC(CO)(CO)CO", "outcome": "inactive"}
{"smiles": "Cc1cccc(O)c1C", "outcome": "inactive"}
{"smiles": "O=C(O)c1cccc(C[C@@H]2COc3ccc(OCc4nc5cc(F)ccc5s4)cc3[C@@H]2O)c1", "outcome": "inactive"}
{"smiles": "OC(Cn1cncn1)(Cn1cncn1)c1ccc(F)cc1F", "outcome": "inactive"}
{"smiles": "CCCCCCCC1CCC(=O)O1", "note": "(stereo not given)", "outcome": "inactive"}
{"smiles": "CC1(C)C(=O)N(Cl)C(=O)N1Cl", "outcome": "inactive"}
{"smiles": "CCn1nc(C)c2c1C(=O)NCC(c1ccc(O)cc1)=N2", "outcome": "inactive"}
{"smiles": "C=CCc1cc(S(=O)(=O)c2ccc(O)c(CC=C)c2)ccc1O", "AC50": "28.6 µM (active)"}
{"smiles": "OC[C@H]1O[C@@H]2O[C@H]3[C@H](O)[C@@H](O)[C@@H](O[C@H]4[C@H](O)[C@@H](O)[C@@H](O[C@H]5[C@H](O)[C@@H](O)[C@@H](O[C@H]6[C@H](O)[C@@H](O)[C@@H](O[C@H]7[C@H](O)[C@@H](O)[C@@H](O[C@H]1[C@H](O)[C@H]2O)O[C@@H]7CO)O[C@@H]6CO)O[C@@H]5CO)O[C@@H]4CO)O[C@@H]3CO", "outcome": "inactive"}
{"smiles": "C[C@]12C=CC(=O)C=C1CC[C@H]1[C@@H]3C[C@@H](O)[C@](O)(C(=O)CO)[C@@]3(C)C[C@H](O)[C@@]12F", "outcome": "inactive"}
{"smiles": "CCCc1ccccc1", "outcome": "inactive"}
{"smiles": "OC(CCl)CCl", "outcome": "inactive"}
{"smiles": "CCc1cccc(CC)c1N", "outcome": "inactive"}
{"smiles": "NC(=O)NN=Cc1ccc([N+](=O)[O-])o1", "outcome": "inactive"}
{"smiles": "CCCCCCCCCCCCCCO", "AC50": "31.5 µM (active)"}
{"smiles": "Cn1c(=O)c2[nH]cnc2n(C)c1=O", "outcome": "inactive"}
{"smiles": "Cc1nc(-c2ccccn2)ncc1C(=O)Nn1cc(C)c2cc(F)ccc21", "outcome": "inactive"}
{"smiles": "O=C(Cl)C(F)(F)C(F)(F)C(F)(F)C(=O)Cl", "outcome": "inactive"}
{"smiles": "OCCNCCO", "outcome": "inactive"}
{"smiles": "NC(=O)N(O)[C@@H]1COc2cc(OCc3ccccc3)ccc21", "outcome": "inactive"}
{"smiles": "O=C(O)[C@H](O)[C@@H](O)C(=O)O", "outcome": "inactive"}
{"smiles": "CCCCCOC(C)=O", "outcome": "inactive"}
{"smiles": "CCCCCCCCN(C)C", "outcome": "inactive"}
{"smiles": "C=CN1CCCC1=O", "outcome": "inactive"}
